A selection: hits, their analogues and other compounds. The true share with any hit is near 2.3%.
proKLK7 act: activators of human kallikrein-7 zymogen; purified proKLK7, EDANS-DABCYL substrate fluorescence; 100% is mature enzyme control, 0% vehicle; activation, % at 7 µM; 0.9% of 370,000 active; AID 652039;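 active = activation above the mean of all tested compounds plus 3 SD, computed per campaign excluding outliers beyond control limits, cut at about 13% in these data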
Target sequence (P49862 whole entry, looked up): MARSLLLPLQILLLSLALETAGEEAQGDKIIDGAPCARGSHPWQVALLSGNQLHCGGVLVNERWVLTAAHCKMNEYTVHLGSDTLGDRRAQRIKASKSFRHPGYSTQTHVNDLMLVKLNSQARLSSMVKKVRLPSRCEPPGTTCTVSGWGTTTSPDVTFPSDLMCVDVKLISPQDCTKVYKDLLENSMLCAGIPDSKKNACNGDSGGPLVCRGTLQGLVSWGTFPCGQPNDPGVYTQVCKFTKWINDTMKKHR
ADAM10 inh: ADAM10 inhibition, QFRET primary screen; O14672; recombinant ADAM10, EDANS/DABCYL FRET peptide cleavage, 3 h; inhibition, % at 7 µM; 0.62% of 370,000 active;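 active = inhibition above a per-campaign cutoff equal to the mean of compounds falling between control-based bounds plus 3 SD, cut at about 20% in these data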;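 also: 0% = DMSO wells while the 100% control is not disclosed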
V-ATPase pH: yeast V-ATPase proton transport regulation by pHLuorin; AID 504577; S. cerevisiae, pHLuorin cytosolic pH fluorescence; response, % at 10 µM; 0.37% of 350,000 active; in the data active = response mostly above about 7.3%, no sharp cut-off; inactive = mostly below about 5.4%; also: actives read high
ADAM17 inh: inhibitors of human ADAM17; 0.83% of 370,000 active; recombinant ADAM17, EDANS/DABCYL FRET peptide cleavage; inhibition, % at 6.95 µM; AID 720648; P78536;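 active = inhibition above the mean of compounds lying between control limits plus 3 SD, set per campaign, cut at about 8.5% in these data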;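 also: 0% = DMSO-only wells as the low control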
ADAM10 ctr: counter-screen for ADAM17 exosite inhibitors: inhibitors of human ADAM10; shares compounds with ADAM17 inh; inhibition, % at 6.95 µM; recombinant ADAM10, EDANS/DABCYL FRET peptide cleavage, 3 h; AID 743256; 47% of 2,900 active;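 active = mean inhibition over the triplicate runs exceeds the activity threshold set in the earlier primary screen, cut at about 20% in these data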;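 also: 0% = DMSO wells and 100% = marimastat wells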
ADAM17 confirm: human ADAM17 inhibition, confirmation; shares compounds with ADAM17 inh; recombinant ADAM17, EDANS/DABCYL QFRET peptide cleavage; inhibition, % at 6.95 µM; 65% of 2,900 active;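 active = mean inhibition across replicates above the hit cutoff set in the primary screen, cut at about 8.5% in these data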;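 also: 0% = DMSO wells and 100% = marimastat wells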
Numbers without * were called inactive; i = inactive; . = not tested or not shown.

SMILES | proKLK7 act | ADAM10 inh | V-ATPase pH | ADAM17 inh | ADAM10 ctr | ADAM17 confirm
S=c1[nH]nc(-c2n[nH]c3c2CCC3)n1N=Cc1ccc(Br)s1 | 0 | 4 | . | 3 | . | .
CCCCN(Cc1ccccc1)S(=O)(=O)c1cc2c(cc1Br)CC(C)N2C(C)=O (stereo not given) | 1 | 17 | 5 | 11* | 16 | 12*
O=C(NC(Nc1nc2ccc([N+](=O)[O-])cc2s1)(C(F)(F)F)C(F)(F)F)c1ccccc1Cl | 0 | 16 | -2 | 11* | 22* | 13*
C[C@H](CO)N1C[C@H](C)[C@@H](CN(C)C(=O)Nc2ccc(C(F)(F)F)cc2)Oc2ccc(NC(=O)Cc3ccccc3)cc2C1=O | 1 | 16 | -1 | 16* | 17 | 9.6*
Cc1ccc(C)c(OCCC(=O)Nc2cccc(S(=O)(=O)N3CCCCC3)c2)c1 | 1 | 18 | 1 | 9.3* | 40* | 21*
COCCN1C=C(C(=O)OC)C(c2ccc3c(c2)OCO3)C(C(=O)OC)=C1 | -1 | -166 | -1 | -54 | . | .
COc1ccc([C@H]2C[C@H](O)[C@@H](n3cc(COC(=O)c4ccccc4)nn3)CN2Cc2cccs2)cc1 | 1 | 7 | 1 | 9.3* | 8 | 4
N#CCc1c(C#N)c(N)nc(N2CCCC(CO)C2)c1C#N (stereo not given) | -20 | -81 | -1 | -31 | . | .
O=C(NCc1ccccc1)[C@H]1CCCN1C(=O)[C@H]1CCCN1C(=O)c1ccccc1C(F)(F)F | 0 | -2 | . | 0 | . | .
N#Cc1c(N)nc2c(c1N)CC(CCl)O2 (stereo not given) | 0 | -29 | 1 | -8 | . | .
COC(=O)[C@]12C[C@H](CC(=O)NCc3cccc4ccccc34)C(=O)N(Cc3ccc(Cl)cc3Cl)C1=C[C@H](C1CCCC1)O[C@@H]2C | 1 | -2 | . | -8 | . | .
Cc1ccc(S(=O)(=O)Nc2cc(Cl)c(O)c3ncccc23)cc1 | 5 | 11 | 1 | 14* | 8 | 17*
COC[C@@H](O)[C@H]1OCc2cc(OC)ccc2[C@@H]1/C=C/c1ccccc1 | 0 | -12 | . | -1 | . | .
COc1ccc(C(C)C)cc1S(=O)(=O)Nc1ccccn1 | 0 | 10 | 1 | 10* | -15 | -6
CCOC(=O)[C@@]12CCC3=C1N(CCC3)C(=O)[C@H](CC(=O)NCCCN1CCCC1=O)C2 | 0 | -3 | . | -2 | . | .
COc1ccc(CC(=O)N2CCC(Nc3nc4ccccc4n3Cc3ccc(F)cc3)CC2)cc1 | 1 | 13 | 2 | 11* | 21* | 12*
CCCCCCCCN1C(=O)[C@@H](CC(=O)N2CCCC2)C[C@@]2(C(=O)OC)C1=C[C@H](C(C)(C)C)O[C@@H]2C | 0 | -3 | . | 0 | . | .
CCN(CC)C(=O)C1=C(C)N(Cc2ccc(C(C)(C)C)cc2)C(=O)C(CC(=O)NCCCCc2ccccc2)C1 (stereo not given) | 0 | 16 | -1 | 9.8* | 20 | 8
Cc1ccc(-c2cc(C(=O)O)c3cc(Br)ccc3n2)o1 | 7 | -32 | 0 | -12 | . | .
c1ccc(-c2cnc(-c3cccnc3)o2)cc1 | 2 | -262 | -1 | -93 | . | .
O=C(Nc1ccc(S(=O)(=O)C(F)F)cc1)c1cccc(S(=O)(=O)N2CCOCC2)c1 | 1 | 13 | -4 | 12* | 14 | 9.0*
O=C(Nc1ccc2c(c1)OCCO2)C(C1CC1)N1CCN(c2ccc(C(F)(F)F)cn2)CC1 (stereo not given) | 0 | 9 | . | 8.8* | 17 | 11*
COc1ccc(C)cc1NC(=O)CSc1nnc(COc2ccc(Cl)cc2)n1Cc1ccco1 | 0 | 20 | -1 | 11* | 32* | 18*
COc1cc(C(O)c2nc(-c3csc4ccccc34)cs2)ccc1F (stereo not given) | 0 | 12 | . | 10* | 23* | 17*
CC(C)c1ccc(/C=N/n2c(-c3ccccc3)n[nH]c2=S)cc1 | 0 | 19 | 0 | 10* | 9 | 5
SMILES | proKLK7 act | ADAM10 inh | V-ATPase pH | ADAM17 inh | ADAM10 ctr | ADAM17 confirm
COc1cccc(-c2ccc(CN3C(C(C)C)C(=O)N(Cc4cn(CCC5OCCO5)nn4)CCS3(=O)=O)cc2)c1OC (stereo not given) | 0 | 8 | . | 13* | 14 | 7
Cc1onc(-c2ccccc2)c1CNC(=O)Nc1ccc(C(F)(F)F)cc1 | 0 | 18 | 1 | 9.1* | 27* | 16*
COc1ccc(-c2csc(NC(=O)CSc3nc(SC)ns3)n2)cc1 | 0 | 33* | -3 | 15* | 26* | 17*
NC(=O)CNCCC(c1ccccc1)c1ccccc1 | 0 | 11 | -2 | 9.8* | -2 | 0
C(=N\Nc1nc(Nc2ccccc2)nc(N2CCOCC2)n1)/c1c[nH]c2ccccc12 | 0 | 17 | . | 9.2* | 17 | 11*
COc1ccc(NS(=O)(=O)c2cc(NC(=O)c3cccs3)ccc2N2CCCC2)cc1 | -2 | 19 | 6 | 9.1* | 18 | 11*
COc1cccc(Cn2cnc3c(NS(=O)(=O)c4cc(Cl)ccc4Cl)c(C)c(C)cc32)c1 | 0 | 20 | -4 | 8.9* | 20* | 11*
S=C(Nc1ccc(Cl)c(Cl)c1)Nc1nnc(-c2ccncc2)s1 | . | -104 | . | -35 | . | .
C[C@@H]1CN([C@H](C)CO)C(=O)Cc2cc(NC(=O)CCC(F)(F)F)ccc2O[C@@H]1CN(C)C(=O)Nc1ccccc1 | 0 | 8 | -2 | 1 | . | .
COc1ccccc1CCC[C@@H](CCS(=O)(=O)C(C)C)CC1CCCCC1 | 0 | -5 | . | -1 | . | .
O=C(N/N=C/c1ccc(N2CCCC2)c([N+](=O)[O-])c1)c1cccnc1 | 0 | 17 | -4 | 9.0* | 21* | 12*
O=C(CNSc1ccc([N+](=O)[O-])cc1[N+](=O)[O-])OCc1ccccc1 | 0 | -4 | . | -4 | . | .
O=C(COC(=O)/C=C/c1ccc(OC(F)F)cc1)Nc1ccc(S(=O)(=O)N2CCCC2)cc1 | 1 | 18 | 1 | 9.8* | 18 | 13*
O=C1CCN(S(=O)(=O)c2ccc(Cl)cc2)N1 | 0 | 5 | 0 | -1 | . | .
O=C(CSc1nnc(-c2ccccc2)n1-c1ccc(Cl)cc1)Nc1ccccc1-c1ccccc1 | 1 | 19 | . | 11* | 21* | 14*
COc1ccc(N2CCN(C(=O)c3ccc4c(c3)CCN4S(=O)(=O)c3ccccc3)CC2)cc1 | 1 | 8 | 3 | 2 | . | .
Cc1[nH]c2ccccc2c1C(=O)COC(=O)c1c(-c2ccccc2Cl)noc1C | -3 | 20 | 0 | 9.5* | 33* | 18*
CCCCCC(=O)N1C[C@@H](n2cc(-c3ccc(F)cc3)nn2)[C@H](O)C[C@@H]1c1ccc(C)cc1 | 0 | 17 | -2 | 10* | 17 | 9.9*
CCCCc1c(-c2ccccc2OC)ncn1Cc1cc(F)ccc1F | 0 | -6 | . | -2 | . | .
Cc1cccn2c(=O)c3cc(C(=O)NCCCOC(C)C)sc3nc12 | 2 | i | -4 | -205 | . | .
CCSc1nnc(NC(=O)CCc2ccc(OC)cc2)s1 | 0 | 16 | -3 | 9.1* | 4 | 3

Compound activity (PubChem)
